Laboratory results published in the supplement of paper PMC8728848.
The entries come from a sample that favours the strongest signals as a whole.

B1: CLEC9a (Mus musculus), Q8BRU4 (protein)
chain: MHAEEIYTSLQWDIPTSEASQKCQSPSKCSGAWCVVTMISCVVCMGLLATSIFLGIKFFQVSSLVLEQQERLIQQDTALVNLTQWQRKYTLEYCQALLQRSLHSGSDCSPCPHNWIQNGKSCYYVFERWEMWNISKKSCLKEGASLFQIDSKEEMEFISSIGKLKGGNKYWVGVFQDGISGSWFWEDGSSPLSDLLPAERQRSAGQICGYLKDSTLISDKCDSWKYFICEKKAFGSCI
B2: Tap1 (Sordaria macrospora), Q50IV4 (protein)
chain: MSHHHHHHHHYTLHLRLINDTSDTLTLVEQTSWWGKNTIWSQVRSTGVHVLSMAASGSSGMLRFQTSKGDFFAVAVGVHNYKRWCDVLVDTADEAPLTKLHPKYYDDKDAKYQALWAQASEFEAKSKSGKTVRIKFYQADGNVLRATVEYL

Key:
Assay in all cases: glycan array binding signal (z-score within array); higher = stronger binding
Conditions in all cases: glycan notation: IUPAC condensed, linker removed
[1] = target: Fuc(a1-2)Gal(b1-3)GalNAc
Method in brief: (§1)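 Columns mapping to the same glycan were averaged after glycan names were converted to IUPAC-condensed notation. The data come from 3228 arrays in the Consortium for Functional Glycomics database, limited to those with an available protein sequence. Binding is reported as a within-array Z-score averaged across arrays of one protein sequence and across linkers.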

[2] = target: Fuc(a1-2)Gal(b1-4)Glc6S
Method in brief: as §1

[3] = target: Fuc(a1-2)Gal(b1-4)[Fuc(a1-3)]GlcNAc(b1-2)Man(a1-3)[Fuc(a1-2)Gal(b1-4)[Fuc(a1-3)]GlcNAc(b1-2)Man(a1-6)]Man(b1-4)GlcNAc(b1-4)GlcNAc
Method in brief: as §1

[4] = target: Fuc(a1-2)[Gal(a1-3)]Gal(b1-3)GlcNAc(b1-2)Man(a1-3)[Fuc(a1-2)[Gal(a1-3)]Gal(b1-3)GlcNAc(b1-2)Man(a1-6)]Man(b1-4)GlcNAc(b1-4)GlcNAc
Method in brief: as §1

[5] = target: Fuc(a1-2)[Gal(a1-3)]Gal(b1-4)Glc
Method in brief: as §1

[6] = target: Gal(a1-3)Gal
Method in brief: as §1

[7] = target: Gal(a1-4)Gal(b1-3)GlcNAc(b1-2)Man(a1-3)[Gal(a1-4)Gal(b1-3)GlcNAc(b1-2)Man(a1-6)]Man(b1-4)GlcNAc(b1-4)GlcNAc
Method in brief: as §1

[8] = target: Gal(b1-3)GalNAc
Method in brief: as §1

[9] = target: Gal(b1-3)GlcNAc(b1-2)Man(a1-3)[Gal(b1-3)GlcNAc(b1-2)Man(a1-6)]Man(b1-4)GlcNAc(b1-4)GlcNAc
Method in brief: as §1

[10] = target: Gal(b1-3)GlcNAc(b1-3)Gal(b1-4)GlcNAc
Method in brief: as §1

[11] = target: Gal(b1-3)[Neu5Ac(b2-6)]GalNAc
Method in brief: as §1

[12] = target: Gal(b1-4)Glc
Method in brief: as §1

[13] = target: Gal(b1-4)GlcNAc(b1-3)[Gal(b1-4)GlcNAc(b1-6)]Gal(b1-4)GlcNAc
Method in brief: as §1

[14] = target: Gal(b1-4)GlcNAc(b1-3)[Gal(b1-4)GlcNAc(b1-6)]GalNAc
Method in brief: as §1

[15] = target: Gal4S(b1-4)GlcNAc
Method in brief: as §1

[16] = target: Gal4S6S(b1-4)GlcNAc
Method in brief: as §1

[17] = target: GalNAc(b1-3)Gal
Method in brief: as §1

[18] = target: Glc(a1-6)Glc(a1-6)Glc
Method in brief: as §1

[19] = target: Glc(b1-6)Glc
Method in brief: as §1

[20] = target: GlcNAc(a1-4)Gal(b1-4)GlcNAc(b1-3)Gal(b1-4)[Fuc(a1-3)]GlcNAc(b1-3)Gal(b1-4)[Fuc(a1-3)]GlcNAc
Method in brief: as §1

[21] = target: GlcNAc(b1-2)[GlcNAc(b1-4)]Man(a1-3)[GlcNAc(b1-2)Man(a1-6)]Man(b1-4)GlcNAc(b1-4)GlcNAc
Method in brief: as §1

[22] = target: GlcNAc(b1-3)[GlcNAc(b1-6)]Gal(b1-4)GlcNAc
Method in brief: as §1

[23] = target: GlcNAc(b1-4)Gal(b1-4)GlcNAc
Method in brief: as §1

[24] = target: GlcNAc(b1-4)GlcNAc(b1-4)GlcNAc
Method in brief: as §1

[25] = target: Neu5Ac(a2-3)Gal(b1-3)[Fuc(a1-4)]GlcNAc
Method in brief: as §1

[26] = target: Neu5Ac(a2-3)Gal(b1-4)GlcNAc(b1-2)Man(a1-3)[GlcNAc(b1-2)Man(b1-4)GlcNAc(b1-2)Man(a1-6)]Man(b1-4)GlcNAc(b1-4)GlcNAc
Method in brief: as §1

[27] = target: Neu5Ac(a2-3)Gal(b1-4)GlcNAc(b1-6)[Neu5Ac(a2-3)Gal(b1-3)]GalNAc
Method in brief: as §1

[28] = target: Neu5Ac(a2-3)Gal(b1-4)[Fuc(a1-3)]GlcNAc(b1-3)Gal
Method in brief: as §1

[29] = target: Neu5Ac(a2-3)Gal(b1-4)[Fuc(a1-3)]GlcNAc(b1-6)[Neu5Ac(a2-3)Gal(b1-3)]GalNAc
Method in brief: as §1

[30] = target: Neu5Ac(a2-3)Gal(b1-4)[Fuc(a1-3)]GlcNAc6S
Method in brief: as §1

[31] = target: Neu5Ac(a2-3)GalNAc
Method in brief: as §1

[32] = target: Neu5Ac(a2-6)Gal(b1-4)Glc
Method in brief: as §1

[33] = target: Neu5Ac(a2-6)Gal(b1-4)GlcNAc(b1-2)Man(a1-3)[GlcNAc(b1-2)Man(a1-6)]Man(b1-4)GlcNAc(b1-4)GlcNAc
Method in brief: as §1

[34] = target: Neu5Ac(a2-8)Neu5Ac(a2-3)[GalNAc(b1-4)]Gal(b1-4)Glc
Method in brief: as §1

[35] = target: Neu5Ac(a2-8)Neu5Ac(a2-8)Neu5Ac(a2-8)Neu5Ac(a2-3)[GalNAc(b1-4)]Gal(b1-4)Glc
Method in brief: as §1

[36] = target: Neu5Gc(a2-3)Gal(b1-3)[Fuc(a1-4)]GlcNAc
Method in brief: as §1

[37] = target: Neu5Gc(a2-6)GalNAc
Method in brief: as §1

[38] = target: Neu5Ac(a2-3)Gal(b1-4)[Fuc(a1-3)]GlcNAc(b1-3)Gal(b1-4)GlcNAc
Method in brief: as §1

[39] = target: Neu5Ac(a2-3)GalNAc(b1-4)GlcNAc
Method in brief: as §1

[40] = target: Neu5Ac(a2-6)Gal(b1-4)GlcNAc(b1-3)Gal(b1-4)[Fuc(a1-3)]GlcNAc(b1-3)Gal(b1-4)[Fuc(a1-3)]GlcNAc
Method in brief: as §1

| Binder | glycan array binding signal (z-score) [1] | glycan array binding signal (z-score) [2] | glycan array binding signal (z-score) [3] | glycan array binding signal (z-score) [4] | glycan array binding signal (z-score) [5] | glycan array binding signal (z-score) [6] | glycan array binding signal (z-score) [7] | glycan array binding signal (z-score) [8] | glycan array binding signal (z-score) [9] | glycan array binding signal (z-score) [10] | glycan array binding signal (z-score) [11] | glycan array binding signal (z-score) [12] | glycan array binding signal (z-score) [13] | glycan array binding signal (z-score) [14] | glycan array binding signal (z-score) [15] | glycan array binding signal (z-score) [16] | glycan array binding signal (z-score) [17] | glycan array binding signal (z-score) [18] | glycan array binding signal (z-score) [19] | glycan array binding signal (z-score) [20] | glycan array binding signal (z-score) [21] | glycan array binding signal (z-score) [22] | glycan array binding signal (z-score) [23] | glycan array binding signal (z-score) [24] | glycan array binding signal (z-score) [25] | glycan array binding signal (z-score) [26] | glycan array binding signal (z-score) [27] | glycan array binding signal (z-score) [28] | glycan array binding signal (z-score) [29] | glycan array binding signal (z-score) [30] | glycan array binding signal (z-score) [31] | glycan array binding signal (z-score) [32] | glycan array binding signal (z-score) [33] | glycan array binding signal (z-score) [34] | glycan array binding signal (z-score) [35] | glycan array binding signal (z-score) [36] | glycan array binding signal (z-score) [37] | glycan array binding signal (z-score) [38] | glycan array binding signal (z-score) [39] | glycan array binding signal (z-score) [40] |
| --- | --- | --- | --- | --- | --- | --- | --- | --- | --- | --- | --- | --- | --- | --- | --- | --- | --- | --- | --- | --- | --- | --- | --- | --- | --- | --- | --- | --- | --- | --- | --- | --- | --- | --- | --- | --- | --- | --- | --- | --- |
| B1 | 0.078 | 0.626 | 2.21 | 3.03 | 1.11 | 1.37 | 3.35 | -0.657 | 1.97 | 1.18 | 1.89 | -0.825 | 0.779 | 1.87 | 1.88 | -1.4 | 0.273 | -0.171 | 0.001 | 0.915 | 4.01 | -1.89 | 0.714 | 2.95 | -0.871 | 2.01 | -0.1 | -1.7 | 1.35 | -0.627 | -1.07 | 0.132 | -0.365 | 0.872 | 2.43 | -0.987 | -0.83 |  |  |  |
| B2 |  |  |  |  |  |  |  |  |  |  |  |  |  |  |  |  |  |  |  |  |  |  |  |  |  |  |  |  |  |  |  |  |  |  |  | -0.24 |  | -0.144 | -0.247 | -0.176 |
